Source: PubChem (several laboratories)
MazEF act – increases E. coli MazEF RNase cleavage of RNA; activation, % at 20 µM; P0AE70; AID 504720; 0.32% of 350,000 active; FAM/BHQ RNA-DNA oligo cleavage fluorescence, 5 h; in the data active means activation above about 50%
Target sequence (P0AE70 whole entry, looked up): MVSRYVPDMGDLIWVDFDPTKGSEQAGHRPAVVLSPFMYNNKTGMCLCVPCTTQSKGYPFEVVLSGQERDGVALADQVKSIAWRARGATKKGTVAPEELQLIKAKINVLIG
BioA inh – blocks M. tuberculosis BioA enzyme activity. purified M. tuberculosis BioA enzyme, plate reader. 0.096% of 360,000 active. inhibition, % at 9.99 µM; in the data active means inhibition above about 40%
FadD28 binding – M. tuberculosis FadD28 bisubstrate binding inhibition; FadD28 bisubstrate probe binding, fluorescence polarization; inhibition, % at 12.5 µM; 0.22% of 360,000 active; AID 588549; in the data active means inhibition above about 8.5%, passing the limit was not always enough
TcdB inh – blocks C. difficile toxin B glycohydrolase activity | P18177 | TcdB glycohydrolase enzymatic assay, plate reader | inhibition, % at 9.99 µM | AID 652162 | 0.24% of 350,000 active; in the data active means inhibition above about 10%
VHR inh abs – DUSP3 (human) phosphatase inhibition. 0.52% of 290,000 active. inhibition, % at 13.3 µM. P51452. recombinant VHR phosphatase, pNPP absorbance; in the data active means inhibition above about 50%
Target sequence (P51452 whole entry, looked up): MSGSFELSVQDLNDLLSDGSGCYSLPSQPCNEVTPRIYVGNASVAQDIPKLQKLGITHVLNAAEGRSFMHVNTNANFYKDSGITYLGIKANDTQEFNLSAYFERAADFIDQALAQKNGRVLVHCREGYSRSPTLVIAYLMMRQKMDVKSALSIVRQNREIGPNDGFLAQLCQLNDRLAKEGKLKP
Y pestis TopoI – Y. pestis Topo-I inhibition via cleavage products | Y. pestis Topo-I cleavage product accumulation, plate reader | activity, % at 10 µM | 0.064% of 360,000 active | AID 504884; in the data active means activity above about 50%, passing the limit was not always enough
An asterisk follows results filed as active. An excerpt weighted towards active compounds, which were near 1% of everything screened.

O=C1O[C@@H](c2ccccc2)[C@@H](c2ccccc2)N2[C@@H](c3ccc(OCCO)cc3)[C@]3(C(=O)Nc4ccccc43)[C@@H](C(=O)Nc3nc4ccccc4s3)[C@H]12 was read as TcdB inh 0.1.
C[C@H](CO)N1C[C@H](C)[C@H](CN(C)Cc2ccncc2)Oc2cc(C3=CCCC3)ccc2S1(=O)=O was read as BioA inh -0.2 and TcdB inh 0.9.
Cc1ccc(OC(=O)CCC(=O)Oc2ccc(C)cc2C)c(C)c1 was read as MazEF act -3.0, BioA inh -1.3, FadD28 binding -2.8, TcdB inh -0.2 and Y pestis TopoI 60.1*.
`OCCCCNCc1ccc(OCc2ccccc2)cc1` gave MazEF act 9.5, BioA inh -1.8, FadD28 binding 0.3, VHR inh abs 51.9* and Y pestis TopoI 1.7.
Screening Cc1nc2scc(-c3cccs3)c2c(=O)[nH]1 returned MazEF act 0.8, BioA inh -1.1, FadD28 binding -2.4, VHR inh abs 54.7* and Y pestis TopoI -3.7.
COc1cc(/C=C/C(=O)N2CCCC=CC2=O)cc(OC)c1OC was read as TcdB inh 1.5.
For CC1=NN(c2nc(-c3ccc(C)cc3)cs2)C(=O)C1N=Nc1cccc(C)c1 (stereo not given) the results were MazEF act 2.8, FadD28 binding -2.7, TcdB inh -0.4, VHR inh abs 1.2 and Y pestis TopoI -9.8.
COc1cc(NC(=O)CCc2nnc3ccc(N4CCN(C)CC4)nn23)cc(OC)c1 was read as MazEF act 5.6, BioA inh 0.3, FadD28 binding -5.5, TcdB inh 1.2, VHR inh abs 52.1* and Y pestis TopoI 0.1.
Screening S=C(NCCCN1CCOCC1)Nc1ccc(Cl)cc1Cl returned MazEF act 7.8, FadD28 binding -2.3, TcdB inh 2.1, VHR inh abs 55.4* and Y pestis TopoI 0.1.
For c1ccc2c(c1)CCN(CCCNc1nc3ccccc3n3cnnc13)C2 the results were MazEF act 3.3, BioA inh 0.1, FadD28 binding -3.7, TcdB inh 0.6, VHR inh abs 54.2* and Y pestis TopoI 2.5.
O=C(Nc1ccc2c(c1)OCO2)N[C@@H]1CC[C@H](CCNC(=O)C2CCOCC2)O[C@H]1CO was read as BioA inh -1.9 and TcdB inh -0.3.
CC(C)(Cc1ccc(O)cc1)NC(=O)SCc1ccccc1 was read as MazEF act 5.1, BioA inh 2.4, FadD28 binding -0.8, TcdB inh 2.4, VHR inh abs 51.3* and Y pestis TopoI -4.8.
COc1cc(C(=O)C(=O)c2cc(OC)c(O)c(OC)c2)cc(OC)c1O was read as MazEF act -2.7, BioA inh -3.3, FadD28 binding -1.4, TcdB inh -0.2, VHR inh abs 53.0* and Y pestis TopoI 0.9.
For Cc1ccc(S(=O)(=O)c2cc3c(=O)n4cccc(C)c4nc3n(C3CCCCC3)c2=N)cc1 the results were MazEF act 52.5*, BioA inh -2.5, FadD28 binding -0.2, VHR inh abs 1.8 and Y pestis TopoI 4.0.
`CCc1c(O)nc(SCC(=O)Nc2nc3ccccc3s2)n(C2CCCCC2)c1=O` gave MazEF act -4.4, BioA inh 1.4, FadD28 binding 12.5*, TcdB inh 0.9, VHR inh abs 10.0 and Y pestis TopoI -2.9.
`CC(C)c1nc2sc3c(=O)[nH]cnc3c2c2c1CCCC2` gave MazEF act 67.8*, FadD28 binding -2.6, TcdB inh 1.6, VHR inh abs 5.4 and Y pestis TopoI 2.1.
COc1ccccc1OCCCC(=O)NC(C)c1ccccc1 (stereo not given) was read as MazEF act -0.2, FadD28 binding -0.2, TcdB inh 0.9, VHR inh abs 26.3 and Y pestis TopoI -0.7.
`Cc1cc(NC(=O)CSc2nc(-c3ccc(Br)cc3)nc3c2c(=O)n(C)c(=O)n3C)no1` gave MazEF act 1.2, BioA inh -0.8, FadD28 binding -0.9, VHR inh abs 0.5 and Y pestis TopoI 7.4.
`O=C(ONc1ccc(N=NC(=O)c2ccccc2O)cc1)c1ccccc1` gave MazEF act 0.6, BioA inh 1.7, FadD28 binding 1.2, VHR inh abs 52.1* and Y pestis TopoI 3.9.
Screening Cc1c(C(=O)c2ccccc2)c2ccccn2c1CCc1ccccn1 returned MazEF act 3.0, FadD28 binding -4.1, TcdB inh 12.7*, VHR inh abs 17.8 and Y pestis TopoI 16.6.
O=C(C1CCC1)N1CC(=O)N2[C@@H](CO)[C@@H](c3ccc(C4=CCCCC4)cc3)[C@@H]2C1 was read as TcdB inh 3.3.
Screening O=C1Nc2ccccc2/C1=C/c1cnc[nH]1 returned MazEF act 2.2, FadD28 binding -3.0, TcdB inh 1.2, VHR inh abs 32.7 and Y pestis TopoI 1.5.
CC(C)CNC(=O)C(=O)NCC1CCCN1S(=O)(=O)c1cccs1 (stereo not given) was read as MazEF act -4.2, BioA inh -0.8, FadD28 binding -2.6, TcdB inh 13.1* and Y pestis TopoI -4.2.
Screening CC1=CN2C(=N)/C(=C/c3ccco3)C(=O)N=C2S1 returned MazEF act -13.1, FadD28 binding -0.4, TcdB inh 1.5, VHR inh abs 5.1 and Y pestis TopoI -0.1.
For Cc1ccc(S(=O)(=O)c2cc3c(=O)n4ccccc4nc3n(CCc3ccccc3)c2=N)cc1 the results were MazEF act 71.7*, BioA inh -1.4, FadD28 binding -0.1, TcdB inh 0.2, VHR inh abs -3.8 and Y pestis TopoI 3.0.
Screening N=C(N)c1ccc(N=Nc2c(O)ccc3c2[nH]c2ccccc23)cc1 returned MazEF act -3.0, FadD28 binding 0.9, TcdB inh 13.6* and Y pestis TopoI -65.4.
Screening O=C(O)c1cc(O)c2c(c1)[C@H]([C@H]1c3cc(C(=O)O)cc(O)c3C(=O)c3c(O[C@@H]4O[C@H](CO)[C@@H](O)[C@H](O)[C@H]4O)cccc31)c1cccc(OC3O[C@H](CO)[C@@H](O)[C@H](O)[C@H]3O)c1C2=O (stereo not given in full) returned MazEF act -11.2, BioA inh 2.9, FadD28 binding 29.2*, TcdB inh -51.1 and Y pestis TopoI -30.2.
For CCOC(=O)N1CCC(N(CCN(C)C)C(=S)Nc2ccc(OCC)cc2)CC1 the results were TcdB inh 0.8 and VHR inh abs 53.7*.
For CC(C)=CCOc1c2occc2cc2ccc(=O)oc12 the results were MazEF act 10.6, BioA inh 1.1, FadD28 binding -2.2, TcdB inh 13.5*, VHR inh abs 8.6 and Y pestis TopoI 6.8.
For C[C@H]1CN([C@@H](C)CO)C(=O)c2cc(NC(=O)Nc3ccc(C(F)(F)F)cc3)ccc2O[C@H]1CN(C)C(=O)Nc1ccccc1 the results were BioA inh -2.1 and TcdB inh -0.3.
For O=Nc1ccc(NOC(=O)c2ccccc2Br)cc1 the results were MazEF act 6.1, FadD28 binding -4.9, VHR inh abs -2.9 and Y pestis TopoI -8.1.
